According to PubChem BioAssay (Tox21):
Records with an inconclusive call do not appear. Values without a mark were called inactive. Calls follow the shape of the full dose curve.

The molecules below were run against Vitamin D3 receptor (Homo sapiens) (UniProt P11473) (assay: qHTS assay to identify small molecule agonists of the vitamin D receptor (VDR) signaling pathway (AID 743222)). Conditions: HEK293T VDR-UAS-bla, beta-lactamase FRET ratio, 16 h; series mostly up to 63.5 µM; activation: at the top concentration.
Source text: National Center for Advancing Translational Sciences [NCATS]
NIH Chemical Genomics Center [NCGC]
U.S. Environmental Protection Agency [EPA]
National Institutes of Environmental Health Sciences [NIEHS]
National Toxicology Program [NTP]
U.S. Food and Drug Administration [FDA]
The vitamin D receptor (VDR), a member of nuclear hormone receptor superfamily, plays a critical role in calcium homeostasis and bone metabolism. It is also involved in cell differentiation and growth, and thrombogenicity.
Tox21 Assay Protocol Summary:
VDR-bla cells were dispensed at 2,000 cells/6 uL/well into black wall/clear-bottom 1536-well plates using a Multidrop Combi (Thermo Fisher Scientific, Waltham, MA) dispenser. After the assay plates were incubated at a 37C and 5% CO2 for 4 h, 23 nL of compounds dissolved in DMSO, positive controls or DMSO only was transferred to the assay plate by a Pintool station (Kalypsys, San Diego, CA). The plates were incubated at 37C and 5% CO2 for 16 h. After 1 uL of LiveBLAzerTM B/G FRET substrate was added using a Bioraptr Flying Reagent Dispenser (FRD) workstation (Beckman Coulter, Indianapolis, IN, USA), the plates were incubated at room temperature for 2 h, and fluorescence intensity was measured by an Envision plate reader (PerkinElmer, Shelton, CT).
% is scaled to controls: 0 for no effect and ±100 for the full control effect.

Sequence of Vitamin D3 receptor (Homo sapiens) (P11473 whole entry, looked up): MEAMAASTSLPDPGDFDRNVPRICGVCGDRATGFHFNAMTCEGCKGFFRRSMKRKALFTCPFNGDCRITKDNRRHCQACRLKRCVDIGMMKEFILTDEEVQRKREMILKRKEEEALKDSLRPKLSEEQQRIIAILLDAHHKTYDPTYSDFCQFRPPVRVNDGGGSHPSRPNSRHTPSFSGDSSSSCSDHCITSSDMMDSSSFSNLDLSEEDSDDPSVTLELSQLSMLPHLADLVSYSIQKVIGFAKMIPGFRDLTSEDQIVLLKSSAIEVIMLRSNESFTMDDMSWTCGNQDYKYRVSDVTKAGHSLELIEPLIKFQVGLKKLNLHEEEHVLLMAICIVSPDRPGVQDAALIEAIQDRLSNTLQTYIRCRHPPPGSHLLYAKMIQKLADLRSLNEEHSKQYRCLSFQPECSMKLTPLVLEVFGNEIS

SMILES	activation
CN1CCC[C@@H]1c1cccnc1	11%
CCCCCc1ccc(N)cc1	-1.8%
C1CCC2OC2C1 (stereo not given)	-6.87% [at 81.1 µM]
CN(C)C/C=C(/c1ccc(Br)cc1)c1cccnc1	-6.18%
Cc1ncsc1CCO	2.49%
CCCCCCCCCCCCCCCC(=O)OC/C=C(C)/C=C/C=C(C)/C=C/C1=C(C)CCCC1(C)C	-9.87%
CCCCCCCCCC=O	-7.87%
CCCCCCCCCCCCCCCCCBr	2.7% [at 29.5 µM]
CC[C@H](C)[C@@H](C(=O)O)n1sc2ccccc2c1=O	4.8%
CCN(CC)C(C)=O	1.51% [at 81.1 µM]
CCCCOCCOCCOCCOCCO	-2.89%
O=C1Nc2cc(Cl)ccc2Oc2ccccc21	6.01%
ClC(Cl)(Cl)c1ccc(C(Cl)(Cl)Cl)cc1	-9.99%
Oc1ccc(C(O)CNCCCCCCNCC(O)c2ccc(O)c(O)c2)cc1O (stereo not given)	-10.2%
CC(=O)Nc1ccc(/C=N/NC(N)=S)cc1	2.07%
O=C(C(=O)c1ccc(Br)cc1)c1ccc(Br)cc1	0.409% [at 29.5 µM]
Cc1ccc(C(=O)C(C)CN2CCCCC2)cc1 (stereo not given)	5.19%
CCN(CC)CCOc1ccc2c(c1)C(=O)c1cc(OCCN(CC)CC)ccc1-2	10.9%
CC(C)(Oc1ccc(Cl)cc1)C(=O)OCCCOC(=O)C(C)(C)Oc1ccc(Cl)cc1	10.2%
O=C(O)COC(=O)Cc1ccccc1Nc1c(Cl)cccc1Cl	1.21%

SMILES	activation
CN1CCC(=C2c3ccccc3C=Cc3ccccc32)CC1	-3.49%
CCCCCOC(=O)COc1cc(N2C(=O)C3=C(CCCC3)C2=O)c(F)cc1Cl	-5.7%
O=C(O)/C=C/c1cnc[nH]1	-2.19%
COC(=O)C(C)=O	-9.4% [at 81.1 µM]
Nc1nc(CC(=O)O)cs1	-4.94% [at 81.1 µM]
CCCCCCCCCCCCCCC1CO1 (stereo not given)	6.18%
CN1CCC(OC(c2ccccc2)c2ccccc2)CC1	-12.6%
Cc1cc(CC(=O)O)c(C)n1-c1ccc(Cl)cc1	-7.14%
O=C(CC(=O)c1ccccc1)c1ccccc1	-16.8% [at 81.1 µM]
NCCCN(CCO)CCO	7.52%
CCOC(=O)C1=C(C)NC(C)=C(C(=O)OC)C1c1cccc([N+](=O)[O-])c1 (stereo not given)	-6.98%
Cc1ccc(O)c([C@H](CCN(C(C)C)C(C)C)c2ccccc2)c1	-3.71%
CC(C)(C)c1cc(O)c(C(C)(C)C)cc1O	-11.8%
CC[C@H](C)[C@H](N)C(=O)O	6.01%
c1ccc(OCc2ccc(CCCN3CCOCC3)cc2)cc1	9.85%
CC(C)c1ccc2c(C(C)C)cc(C(C)C)c(S(=O)(=O)O)c2c1	3.23% [at 81.1 µM]
CCCCOc1cc(C(=O)OCCN(CC)CC)ccc1N	4.19%
CCCC(C)C	-1.21% [at 81.1 µM]
CC(C)(C)c1cc(CO)cc(C(C)(C)C)c1O	-11.8% [at 81.1 µM]
CCCCCCCCN(C)C	4.03%
